Reference: PubChem BioAssay AID1159580 (chemical genetic matrix, 2015)
In all, about 5,500 compounds went through this assay and about 2,000 (36%) were called active. Inconclusive results (about 18%) are left out. Rule as the data show it: active = normalized growth mostly below about 0.91 (no sharp cut-off); inconclusive = no clear call, values can overlap the other calls; inactive = mostly above about 0.92. The list shows a part of the results.

Assay: chemical genetic growth profiling, strain panel (AID 1159580);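 also: tested at 20 µM; growth read once vehicle control cultures reached saturation at 30 °C; 1 = growth at the plate median or of vehicle wells; lower values mean less growth of the strain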
Details: S. cerevisiae deletion strains, growth OD
[1] = locus YAL040C, strain CLN3, stronger effect = lower value
[2] = locus YCL061C, strain MRC1 (second series), stronger effect = lower value
[3] = locus YDR363W, strain ESC2, stronger effect = lower value
[4] = locus YER002W, strain NOP16, stronger effect = lower value
[5] = locus YJR075W, strain HOC1, stronger effect = lower value
[6] = locus YMR263W, strain SAP30, stronger effect = lower value
[7] = locus YNL153C, strain GIM3, stronger effect = lower value
[8] = locus YNL175C, strain NOP13, stronger effect = lower value
[9] = locus YNL197C, strain WHI3, stronger effect = lower value
[10] = locus YNL224C, strain SQS1, stronger effect = lower value
[11] = locus YOR083W, strain WHI5 (second series), stronger effect = lower value
[12] = locus YAL021C, strain ccr4, stronger effect = lower value
[13] = locus YAL026C, strain drs2, stronger effect = lower value
[14] = locus YAL030W, strain snc1, stronger effect = lower value
[15] = locus YBL061C, strain skt5, stronger effect = lower value
[16] = locus YBR009C, strain hhf1, stronger effect = lower value
[17] = locus YBR023C, strain chs3, stronger effect = lower value
[18] = locus YBR171W, strain sec66, stronger effect = lower value
[19] = locus YBR231C, strain swc5, stronger effect = lower value
[20] = locus YBR279W, strain paf1, stronger effect = lower value
[21] = locus YCL011C, strain gbp2, stronger effect = lower value
[22] = locus YCL016C, strain dcc1, stronger effect = lower value
[23] = locus YCL061C, strain MRC1, stronger effect = lower value
[24] = locus YCL069W, strain vba3, stronger effect = lower value
[25] = locus YCR088W, strain abp1, stronger effect = lower value
[26] = locus YDL005C, strain med2, stronger effect = lower value
[27] = locus YDL040C, strain nat1, stronger effect = lower value
[28] = locus YDR001C, strain nth1, stronger effect = lower value
[29] = locus YDR069C, strain doa4, stronger effect = lower value
[30] = locus YDR137W, strain rgp1, stronger effect = lower value
[31] = locus YDR159W, strain sac3, stronger effect = lower value
[32] = locus YDR297W, strain sur2, stronger effect = lower value
[33] = locus YDR334W, strain swr1, stronger effect = lower value
[34] = locus YDR335W, strain msn5, stronger effect = lower value
[35] = locus YDR392W, strain spt3, stronger effect = lower value
[36] = locus YEL003W, strain gim4, stronger effect = lower value
[37] = locus YEL037C, strain rad23, stronger effect = lower value
[38] = locus YEL061C, strain CIN8 (second series), stronger effect = lower value
[39] = locus YER015W, strain faa2, stronger effect = lower value
[40] = locus YER016W, strain bim1, stronger effect = lower value
[41] = locus YER111C, strain swi4, stronger effect = lower value
[42] = locus YER155C, strain BEM2 (second series), stronger effect = lower value
[43] = locus YFR010W, strain ubp6, stronger effect = lower value
[44] = locus YGL167C, strain pmr1, stronger effect = lower value
[45] = locus YGL173C, strain kem1, stronger effect = lower value
[46] = locus YGL227W, strain vid30, stronger effect = lower value
[47] = locus YGL240W, strain doc1, stronger effect = lower value
[48] = locus YGL253W, strain hxk2, stronger effect = lower value
[49] = locus YHR013C, strain ard1, stronger effect = lower value
[50] = locus YHR027C, strain rpn1, stronger effect = lower value
[51] = locus YHR142W, strain chs7, stronger effect = lower value
[52] = locus YJL092W, strain hpr5, stronger effect = lower value
[53] = locus YJL095W, strain BCK1 (second series), stronger effect = lower value
[54] = locus YJL115W, strain asf1, stronger effect = lower value
[55] = locus YJL129C, strain trk1, stronger effect = lower value
[56] = locus YJL154C, strain vps35, stronger effect = lower value
[57] = locus YJL164C, strain tpk1, stronger effect = lower value
[58] = locus YJL166W, strain qcr8, stronger effect = lower value
[59] = locus YJL187C, strain SWE1, stronger effect = lower value
[60] = locus YKL160W, strain elf1, stronger effect = lower value
[61] = locus YKR026C, strain gcn3, stronger effect = lower value
[62] = locus YKR091W, strain srl3, stronger effect = lower value
[63] = locus YLL001W, strain dnm1, stronger effect = lower value
[64] = locus YLL026W, stronger effect = lower value
[65] = locus YLL041C, strain sdh2, stronger effect = lower value
[66] = locus YLR027C, strain aat2, stronger effect = lower value
[67] = locus YLR221C, strain rsa3, stronger effect = lower value
[68] = locus YLR258W, strain gsy2, stronger effect = lower value
[69] = locus YLR262C, strain YPT6 (second series), stronger effect = lower value
[70] = locus YLR320W, strain mms22, stronger effect = lower value
[71] = locus YLR342W, strain FKS1, stronger effect = lower value
[72] = locus YLR357W, strain rsc2, stronger effect = lower value
[73] = locus YLR370C, strain arc18, stronger effect = lower value
[74] = locus YLR384C, strain iki3, stronger effect = lower value
[75] = locus YML120C, strain ndi1, stronger effect = lower value
[76] = locus YMR058W, strain fet3, stronger effect = lower value
[77] = locus YMR125W, strain sto1, stronger effect = lower value
[78] = locus YMR129W, stronger effect = lower value
[79] = locus YMR205C, strain PFK2, stronger effect = lower value
[80] = locus YMR231W, strain pep5, stronger effect = lower value
[81] = locus YNL071W, strain lat1, stronger effect = lower value
[82] = locus YNL209W, strain ssb2, stronger effect = lower value
[83] = locus YNL248C, strain rpa49, stronger effect = lower value
[84] = locus YNL322C, strain KRE1 (second series), stronger effect = lower value
[85] = locus YNR049C, strain mso1, stronger effect = lower value
[86] = locus YOR001W, strain rrp6, stronger effect = lower value
[87] = locus YOR070C, strain gyp1, stronger effect = lower value
[88] = locus YOR080W, strain dia2, stronger effect = lower value
[89] = locus YOR083W, strain WHI5, stronger effect = lower value
[90] = locus YOR106W, strain vam3, stronger effect = lower value
[91] = locus YOR265W, strain rbl2, stronger effect = lower value
[92] = locus YOR270C, strain vph1, stronger effect = lower value
[93] = locus YOR290C, strain snf2, stronger effect = lower value
[94] = locus YPL051W, strain arl3, stronger effect = lower value
[95] = locus YPL078C, strain atp4, stronger effect = lower value
[96] = locus YPL106C, strain sse1, stronger effect = lower value
[97] = locus YPL240C, strain hsp82, stronger effect = lower value

Measured: normalized growth

CC[N+](CC)(CC)CC
inactive: [1] 1.02 | [2] 1 | [3] 0.99 | [4] 0.989 | locus YGR078C, strain PAC10, stronger effect = lower value 1 | locus YGR229C, strain SMI1, stronger effect = lower value 1.02 | [5] 1.02 | [6] 0.994 | locus YMR307W, strain GAS1, stronger effect = lower value 0.991 | [7] 0.986 | [8] 0.981 | [9] 1.01 | [10] 0.997 | [11] 0.999

CC#C[C@]1(O)CC[C@H]2[C@@H]3CCC4=CC(=O)CCC4=C3[C@@H](c3ccc(N(C)C)cc3)C[C@@]21C
inactive: [1] 0.978 | [2] 0.98 | locus YDR150W, strain NUM1, stronger effect = lower value 0.981 | [3] 1.01 | [4] 1 | [5] 0.965 | [6] 0.984 | locus YNL128W, strain TEP1, stronger effect = lower value 1.04 | [7] 0.951 | [8] 0.983 | [9] 0.998 | [10] 0.979 | locus YNL322C, strain KRE1, stronger effect = lower value 0.965 | [11] 0.991 | locus YPL055C, strain LGE1, stronger effect = lower value 0.99

CC#CC1(O)CCC2C3CCC4=CC(=O)CCC4=C3C(c3ccc(N(C)C)cc3)CC21C (stereo unspecified)
inactive: [12] 0.982 | [13] 0.996 | [14] 0.989 | [15] 0.999 | [16] 0.998 | [17] 0.993 | [18] 1.01 | [19] 1 | [20] 0.993 | [21] 1 | [22] 1.01 | [23] 1.01 | [24] 1 | [25] 0.997 | [26] 1.01 | [27] 0.997 | [28] 1 | [29] 0.994 | [30] 1.01 | [31] 1.01 | locus YDR195W, strain ref2 1.07 | [32] 0.996 | [33] 1.02 | [34] 0.998 | [35] 0.966 | [36] 0.995 | [37] 0.99 | [38] 1.01 | [39] 0.996 | [40] 0.996 | [41] 1.01 | [42] 1.01 | [43] 1.03 | [44] 1 | [45] 1 | [46] 1.01 | [47] 0.987 | [48] 1 | [49] 0.995 | [50] 1 | [51] 0.997 | [52] 1 | [53] 0.998 | [54] 1.02 | [55] 0.946 | [56] 1 | [57] 0.983 | [58] 0.99 | [59] 1.02 | [60] 0.99 | [61] 0.993 | [62] 0.996 | [63] 1.01 | [64] 0.999 | [65] 1 | [66] 0.997 | [67] 0.988 | [68] 0.996 | [69] 0.96 | [70] 1 | [71] 0.995 | [72] 1.13 | [73] 0.993 | [74] 0.996 | [75] 0.998 | [76] 1.02 | [77] 1.11 | [78] 0.991 | [79] 0.998 | [80] 1 | [81] 1 | [82] 0.993 | [83] 1.07 | [84] 1.01 | [85] 1 | [86] 0.996 | [87] 0.991 | [88] 1.01 | [89] 0.976 | [90] 0.986 | [91] 0.994 | [92] 0.924 | [93] 1.04 | [94] 0.988 | [95] 1.01 | [96] 0.964 | [97] 0.985

C=CC[C@]1(O)CCC2C3CCC4=CC(=O)CCC4=C3C=C[C@@]21C (stereo partly specified)
active: [30] 0.806 | [35] 0.551 | [42] 0.815 | [69] 0.804 | [70] 0.838 | [81] 0.817
inactive: [12] 0.989 | [13] 0.975 | [14] 0.994 | [15] 0.989 | [16] 0.988 | [17] 0.986 | [18] 0.975 | [19] 0.988 | [20] 0.996 | [21] 1.01 | [22] 0.998 | [23] 0.998 | [24] 0.999 | [25] 0.987 | [26] 0.996 | [27] 0.991 | [28] 0.995 | [29] 0.996 | [31] 0.997 | locus YDR195W, strain ref2 1.05 | [32] 0.985 | [33] 0.997 | [34] 1.01 | [36] 0.992 | [37] 0.995 | [38] 0.993 | [39] 0.997 | [40] 0.996 | [41] 0.998 | [43] 1.01 | [44] 0.992 | [45] 0.99 | [46] 0.995 | [47] 0.989 | [48] 0.985 | [49] 0.935 | [50] 0.996 | locus YHR030C, strain SLT2, stronger effect = lower value 0.992 | locus YHR079C, strain IRE1, stronger effect = lower value 1 | [51] 0.944 | [52] 0.984 | [53] 1 | locus YJL095W, strain BCK1, stronger effect = lower value 0.909 | [54] 0.991 | [55] 0.91 | [56] 0.995 | [57] 1 | [58] 0.982 | [59] 0.993 | locus YJR066W, strain TOR1, stronger effect = lower value 0.946 | [60] 0.984 | [61] 0.977 | [62] 0.996 | [63] 1 | [64] 0.995 | [65] 0.991 | [66] 1 | locus YLR113W, strain HOG1, stronger effect = lower value 0.884 | [67] 0.986 | [68] 0.991 | [71] 0.969 | [72] 0.999 | [73] 0.982 | [74] 1 | [75] 0.98 | [76] 0.993 | [77] 1 | [78] 0.993 | [79] 0.895 | [80] 0.995 | locus YNL183C, strain NPR1, stronger effect = lower value 0.93 | [82] 1 | [83] 1.01 | [84] 0.999 | [85] 0.997 | [86] 0.99 | [87] 0.982 | [88] 0.998 | [89] 0.994 | [90] 1.01 | locus YOR231W, strain MKK1, stronger effect = lower value 0.985 | [91] 0.998 | [92] 0.872 | [93] 0.953 | [94] 0.988 | [95] 1.02 | [96] 1.04 | [97] 0.991 | locus YPL256C, strain CLN2, stronger effect = lower value 0.993
